A short description of experiment [1]: qHTS RealTime-Glo MT Cell Viability Assay in HEK293 cells - 16 hour (AID 1224872). Also: nearly all actives have a fitted effect of over 50% in size. Also: potency is read from the fitted curve at half-maximal effect. An outline of the steps: (§1)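 HEK293 cells seeded with NanoLuc/prosubstrate reagent, rested 5 h at 37 C, then dosed and kept at 37 C up to 40 h. Nonlytic real-time luminescence from viable cells read at 0, 8, 16, 24, 32 and 40 h.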
(In general: Quantitative high-throughput screening tests each substance at several concentrations.)

Experiment [2] can be described thus: qHTS RealTime-Glo MT Cell Viability Assay in HepG2 cells - 8 hour (AID 1224873). Also: nearly all actives have a fitted effect of over 55% in size. An outline of the steps:
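HepG2 cells mixed with RealTime-Glo MT reagents (NanoLuc plus cell-permeant prosubstrate) were seeded at 600 cells/well, incubated 5 h at 37 C/5% CO2, then pinned with compounds in DMSO; nonlytic luminescence tracked viability during 40 h treatment.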

Experiment [3] in a line: qHTS RealTime-Glo MT Cell Viability Assay in HEK293 cells - 40 hour (AID 1224874). Also: nearly all actives have a fitted effect of over 50% in size. Also: potency is read from the fitted curve at half-maximal effect. The conditions noted are these: RealTime-Glo luminescence; max response: hits give low values. An outline of the steps: (§2)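 Measured as luminescence from the same continuously cultured HEK293 wells at successive time points (0, 8, 16, 24, 32, 40 h) after compound addition. Reagent present from seeding; dosing at 5 h; incubation 37 C.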

Experiment [4] can be described thus: A CellTox Green Cytotoxicity Assay to monitor cytotoxicity in HEK293 cells - 24 hour (AID 1224875). Also: series mostly up to about 77 µM; nearly all actives have a fitted effect of over 45% in size. A digest of the protocol:
(§3)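 Homogeneous no-lysis format: HEK293 cell suspension mixed with CellTox Green reagent, seeded, incubated 5 h at 37 C/5% CO2, then dosed by pintool with compound in DMSO.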

Experiment [5] in a line: A CellTox Green Cytotoxicity Assay to monitor cytotoxicity in HepG2 cells - 16 hour (AID 1224876). Also: nearly all actives have a fitted effect of over 45% in size. An outline of the steps:
(§4)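 Fluorescent DNA-binding dye, 600 HepG2 cells/well, 5 h preincubation then compound in DMSO; same plates read at 0–40 h, 37 C.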

A short description of experiment [6]: qHTS RealTime-Glo MT Cell Viability Assay in HepG2 cells - 32 hour (AID 1224877). Also: nearly all actives have a fitted effect of over 55% in size. A digest of the protocol:
(§5)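 HepG2 cells (600/well) were dispensed with RealTime-Glo reagents, incubated 5 h at 37 °C, then treated with compounds in DMSO for up to 40 h. Nonlytic NanoLuc luminescence reflecting viable cells was read at each stated time point.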

Experiment [7] in a line: A CellTox Green Cytotoxicity Assay to monitor cytotoxicity in HepG2 cells - 24 hour (AID 1224878). Also: nearly all actives have a fitted effect of over 45% in size. An outline of the steps: as §4
The nature of experiment [8]: A CellTox Green Cytotoxicity Assay to monitor cytotoxicity in HepG2 cells - 40 hour (AID 1224879). Also: nearly all actives have a fitted effect of over 40% in size. A digest of the protocol: as §4
Experiment [9] can be described thus: A CellTox Green Cytotoxicity Assay to monitor cytotoxicity in HEK293 cells - 32 hour (AID 1224881). Also: nearly all actives have a fitted effect of over 40% in size. An outline of the steps: as §3
Experiment [10] can be described thus: A CellTox Green Cytotoxicity Assay to monitor cytotoxicity in HepG2 cells - 0 hour (AID 1224882). Also: nearly all actives have a fitted effect of over 35% in size. Also: potency is read from the fitted curve at half-maximal effect. A digest of the protocol:
as §4

Experiment [11] can be described thus: A CellTox Green Cytotoxicity Assay to monitor cytotoxicity in HepG2 cells - 32 hour (AID 1224883). Also: nearly all actives have a fitted effect of over 50% in size. A digest of the protocol:
as §4

Experiment [12] in a line: A CellTox Green Cytotoxicity Assay to monitor cytotoxicity in HEK293 cells - 8 hour (AID 1224884). Also: nearly all actives have a fitted effect of over 35% in size. A digest of the protocol:
as §3

Experiment [13] can be described thus: qHTS RealTime-Glo MT Cell Viability Assay in HepG2 cells - 16 hour (AID 1224885). Also: nearly all actives have a fitted effect of over 50% in size. An outline of the steps:
as §5

The nature of experiment [14]: qHTS RealTime-Glo MT Cell Viability Assay in HEK293 cells - 24 hour (AID 1224886). An outline of the steps: as §1
A short description of experiment [15]: qHTS RealTime-Glo MT Cell Viability Assay in HEK293 cells - 8 hour (AID 1224887). An outline of the steps:
as §2

The nature of experiment [16]: A CellTox Green Cytotoxicity Assay to monitor cytotoxicity in HEK293 cells - 16 hour (AID 1224888). Also: nearly all actives have a fitted effect of over 35% in size. An outline of the steps: as §3
Experiment [17] is described as follows: qHTS RealTime-Glo MT Cell Viability Assay in HepG2 cells - 0 hour (AID 1224889). Also: nearly all actives have a fitted effect of over 50% in size. A digest of the protocol: as §5
The nature of experiment [18]: A CellTox Green Cytotoxicity Assay to monitor cytotoxicity in HepG2 cells - 8 hour (AID 1224890). Also: nearly all actives have a fitted effect of over 45% in size. A digest of the protocol: as §4
Experiment [19] is described as follows: qHTS assay to identify small molecule antagonists of the estrogen receptor alpha (ER-alpha) signaling pathway using the BG1 cell line in the presence of 0.1 nM 17-beta-estradiol - cell viability counter screen (AID 1259241). Also: nearly all actives have a fitted effect of over 40% in size. An outline of the steps:
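In this screen, hormone-deprived VM7Luc4E2 cells were seeded at 4,000 per well, dosed with compound and 0.1 nM estradiol final, and incubated 22 hr at 37C and 5% CO2; fluorogenic live-cell protease signal reported viability.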

Experiment [20] can be described thus: qHTS RealTime-Glo MT Cell Viability Assay in HEK293 cells - 0 hour (AID 1224880). An outline of the steps:
as §2

Structures are written as SMILES. Values without a mark were called inactive. Results filed as inconclusive are left out. Active and inactive are the calls of the source. Calls follow the shape of the dose curve; as a rule, active = well fitted curve in the direction sought with a large enough effect in the repeat runs; inconclusive = weak or mixed curves; inactive = no such curve, though single readings can be large; an effect the other way counts as inactive or inconclusive.
% is scaled to controls: 0 for no effect and ±100 for the full control effect.

Turning to `CC1=NN(c2cc(S(=O)(=O)O)ccc2Cl)C(=O)C1N=Nc1ccccc1` (stereo unspecified), the Potency result in experiment [1], in experiment [6], in experiment [8], in [10], in experiment [11] and in experiment [14] was “inactive” throughout. Besides, the Potency result in experiment [15] and in experiment [17] was “inactive” throughout. In addition, the call in [2], in experiment [4], in experiment [5], in experiment [7], in experiment [9] and in experiment [12] was inactive. Also, the result in experiment [13], in [16] and in experiment [18] was inactive. Moreover, the max response in [3] was 8.94%.
For `Cc1ccc(C(=O)Nc2ccc(S(=O)(=O)O)c3cc(S(=O)(=O)O)cc(S(=O)(=O)O)c23)cc1NC(=O)c1cccc(NC(=O)Nc2cccc(C(=O)Nc3cc(C(=O)Nc4ccc(S(=O)(=O)O)c5cc(S(=O)(=O)O)cc(S(=O)(=O)O)c45)ccc3C)c2)c1`, the Potency result in [1], in [6], in experiment [8], in [11], in experiment [14] and in experiment [15] was “inactive” each time. Moreover, in experiment [17], the Potency entry was “inactive”. In addition, the molecule was called inactive in [2], in [4], in experiment [5], in [7], in [9] and in experiment [12]. Moreover, the molecule was called inactive in [13], in experiment [16], in experiment [18] and in [19]. Besides, the max response in [3] was 4.78%. Besides, the Potency in experiment [10] was 23.9 µM (active).
For the molecule `CC[C@H]1OC(=O)[C@H](C)[C@@H](O[C@H]2C[C@@](C)(OC)[C@@H](O)[C@H](C)O2)[C@H](C)[C@@H](O[C@@H]2O[C@H](C)C[C@H](N(C)C)[C@H]2O)[C@](C)(OC)C[C@@H](C)C(=O)[C@H](C)[C@@H](O)[C@]1(C)O`, the Potency entry in experiment [1], in [6], in experiment [8], in experiment [10], in [11] and in experiment [14] was “inactive” in each case. The Potency result in experiment [15] is “inactive”. Further, the result in [2], in experiment [4], in experiment [5], in experiment [7], in [9] and in experiment [12] was inactive. Moreover, the outcome in experiment [13], in [16] and in experiment [18] was inactive. Also, in [3], the max response is -20.3%.
In the case of `CCCCCCCC1CCCC1=O` (stereo unspecified), the Potency result in [1], in experiment [6], in [8], in experiment [10], in experiment [11] and in [14] was “inactive” in each case. Moreover, the Potency entry in experiment [15] is “inactive”. In addition, the molecule was classed as inactive in experiment [2], in [4], in experiment [5], in [7], in experiment [9] and in [12]. The result in [13], in [16], in experiment [18] and in experiment [19] was inactive. Further, the max response in [3] is 18.6%.
For `O=C1CCCCCCCCCCCCCCO1`, the Potency result in experiment [1], in experiment [6], in [8], in experiment [20], in experiment [10] and in experiment [11] was “inactive” each time. Besides, the Potency result in [14] and in experiment [15] was “inactive” in each case. In addition, the outcome in experiment [2], in [4], in [5], in experiment [7], in experiment [13] and in [16] was inactive. Further, the molecule was called inactive in [18] and in experiment [19]. Further, the max response in experiment [3] was 0.109%.
Take `CO[C@@]1(NC(=O)C(C(=O)O)c2ccc(O)cc2)C(=O)N2C(C(=O)O)=C(CSc3nnnn3C)CO[C@@H]21` (stereo partly specified): the Potency entry in experiment [1], in [6], in [8], in [20], in [11] and in experiment [14] was “inactive” each time. Besides, in [15], the Potency result was “inactive”. Further, the result in experiment [2], in experiment [4], in experiment [5], in experiment [7], in [12] and in experiment [13] was inactive. The result in experiment [16], in experiment [18] and in experiment [19] was inactive. Further, the max response in experiment [3] is 11.1%.
Consider `CCOC(=O)COC(=O)c1ccccc1C(=O)OCC`, for which the Potency result in experiment [1], in [6], in [8], in experiment [10], in [11] and in experiment [14] was “inactive” in each case. For the same molecule, the Potency result in experiment [15] and in [17] was “inactive” in each case. Moreover, the molecule was called inactive in experiment [2], in experiment [4], in experiment [5], in experiment [7], in [9] and in experiment [13]. Also, the molecule was classed as inactive in experiment [16], in experiment [18] and in [19]. Besides, the max response in experiment [3] is 11%.
Turning to `CN(C)C(=O)Oc1ccc[n+](C)c1`, the Potency result in experiment [1], in experiment [6], in experiment [8], in experiment [10], in experiment [11] and in experiment [14] was “inactive” throughout. Also, the Potency result in experiment [15] and in [17] was “inactive” each time. The outcome in [2], in [4], in experiment [5], in experiment [7], in experiment [9] and in [12] was inactive. Besides, the call in experiment [13], in experiment [16], in [18] and in [19] was inactive. Also, the max response in experiment [3] is 5.97%.
As for `CN1C(C)(C)CC(O)CC1(C)C`, the Potency entry in experiment [1], in experiment [6], in [8], in experiment [10], in [11] and in [14] was “inactive” each time. In addition, the Potency result in [15] and in experiment [17] was “inactive” throughout. Also, the call in experiment [2], in experiment [4], in experiment [5], in experiment [7], in [9] and in experiment [12] was inactive. Further, the outcome in experiment [13], in [16], in experiment [18] and in [19] was inactive. Further, the max response in experiment [3] is 2.49%.
In the case of `CC(C)CCCO`, the Potency entry in [1], in experiment [6], in experiment [8], in experiment [10], in [11] and in [14] was “inactive” throughout. In addition, the Potency entry in experiment [15] and in [17] was “inactive” throughout. The result in experiment [2], in experiment [4], in experiment [5], in [7], in experiment [9] and in [13] was inactive. The molecule was called inactive in [16], in [18] and in experiment [19]. Further, the max response in experiment [3] was 9.91%.
`[O-][n+]1cccc(CO)c1`: the Potency result in experiment [1], in experiment [6], in experiment [8], in experiment [10], in experiment [14] and in experiment [15] was “inactive” throughout. The Potency result in experiment [17] is “inactive”. The molecule was classed as inactive in experiment [2], in experiment [4], in experiment [5], in experiment [7], in experiment [9] and in experiment [12]. Besides, the outcome in experiment [13], in experiment [16], in experiment [18] and in experiment [19] was inactive. The max response in experiment [3] is 8.89%.
Consider `O=C(O)CNC(=O)c1ccc(CO)o1`, for which the Potency result in experiment [1], in experiment [6], in experiment [8], in [20], in experiment [10] and in [14] was “inactive” each time. The Potency result in [15] and in experiment [17] was “inactive” in each case. The result in experiment [2], in [4], in [5], in experiment [7], in experiment [12] and in [13] was inactive. Also, the outcome in [16], in experiment [18] and in [19] was inactive. In addition, in experiment [3], the max response is 3.96%.
As for `CCN(Cc1ccccc1)c1ccccc1`, the Potency is 19.3 µM (active) in experiment [1] and 21.6 µM (active) in [3]. Also, the molecule was classed as inactive in experiment [2], in experiment [4], in experiment [5], in experiment [7], in experiment [13] and in experiment [16]. Besides, the molecule was called inactive in [18]. The Potency result in [6], in experiment [8], in experiment [20], in experiment [10], in experiment [11] and in [15] was “inactive” each time. In addition, the Potency result in experiment [17] is “inactive”.
In the case of `O=C(O)CCSCCC(=O)O`, the Potency entry in [1], in [6], in [8], in experiment [10], in experiment [11] and in experiment [14] was “inactive” throughout. Moreover, the Potency entry in experiment [15] and in experiment [17] was “inactive” throughout. In addition, the molecule was called inactive in experiment [2], in experiment [4], in [5], in experiment [7], in experiment [9] and in experiment [12]. Further, the molecule was called inactive in experiment [13], in experiment [16], in experiment [18] and in [19]. Moreover, the max response in experiment [3] is 0.716%.

These data come from PubChem BioAssay (Tox21).
